Compound activity (PubChem BioAssay)
Most compounds without a hit are left out; they make up all but 8.1% or so of the library.
Shh pathway inh: blocks Sonic Hedgehog signaling | inhibition, % (no concentration beside the values) | Shh-LIGHT2 Gli-luciferase reporter, 30 h | actives 2.1% (n = 22,000) | AID 2313;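 active = mean inhibition across valid replicates above about 65%, limit read from the data; inconclusive = mean under the limit, yet half or more replicates past it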;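 note: pathway switched on by Shh-conditioned medium diluted 1 in 25 in low serum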
MITF inh: blocks MITF activity. TRPM1 promoter luciferase, luminescence, 24 h. inhibition, % (no concentration beside the values). actives 0.28% (n = 37,000). AID 2240; in the data active = inhibition above about 85%; inconclusive = no clear call, values can overlap the other calls; inactive = below about 68%;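 note: human melanocyte line stably carrying TRPM1 promoter luciferase reporter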
NOMO-1 viab: STK33 inhibitor candidate reducing NOMO-1 cell viability; NOMO-1 AML viability, CellTiter-Glo luminescence, 72 h; inhibition, % (no concentration beside the values); actives 7.5% (n = 37,000); AID 2330; in the data active = inhibition above about 80%; inconclusive = no clear call, values can overlap the other calls
Numbers stand for hits; . = inactive; ? = inconclusive; / = no result given.

SMILES	Shh pathway inh	MITF inh	NOMO-1 viab
COc1cc2c3cc1Oc1c(OC)c(OC)cc4c1[C@@H](Cc1ccc(OC(=O)c5ccc([N+](=O)[O-])cc5)c(c1)Oc1ccc(cc1)C[C@@H]3N(C)CC2)N(C)CC4	.	.	98
C[C@H]1CN([C@@H](C)CO)C(=O)c2cc(NC(=O)Nc3ccc(C(F)(F)F)cc3)ccc2O[C@@H]1CN(C)S(=O)(=O)c1ccccc1	/	.	.
CCn1c(SCC(=O)c2cccc([N+](=O)[O-])c2)nnc1-c1ccc(Cl)cc1Cl	/	.	.
Cc1ccc(S(=O)(=O)NCC(=O)Nc2ccccc2F)cc1	/	.	.
COc1cc(C2C(C#N)=C(C)Nc3oc(C)nc32)ccc1OCCN1CCOCC1 (stereo not given)	.	.	.
Cc1nc(N=C(N)N)nc2ccccc12	.	.	88.7
Cc1cc(C)c(C)c(Cn2c(CCCO)nc3ccccc32)c1C	/	.	.
C=CC(C)(C)c1[nH]cnc1/C=C1\NC(=O)C(C(C)C)NC1=O (stereo not given)	.	.	106
COc1ccc(C2C(C(=O)Nc3cc(OC)c(Cl)cc3OC)=C(C)Nc3ncnn32)c(OC)c1 (stereo not given)	/	.	.
c1ccc(-c2nc(C34CC5CC(CC(C5)C3)C4)co2)cc1	.	.	99
COC(=O)c1ccccc1NC(=O)CN(C)S(=O)(=O)c1c(C)cc(C)cc1C	/	.	.
O=C(c1ccccc1)c1cc(Br)ccc1NC(=O)C1CC=CCC1C(=O)O (stereo not given)	/	.	.
CC1=CC(C)C2(COC(=O)NC3CCCCC3)COC3(CCCC3)C1C2C (stereo not given)	/	.	113
COc1ccccc1/C=C(\C#N)c1ccc(C)cc1	.	.	.
COC(=O)c1c(NC(=O)COc2ccccc2)sc(C(N)=O)c1C	/	.	.
O=[N+]([O-])c1ccc(S(=O)(=O)CC(CN2CCOCC2)N2CCOCC2)cc1 (stereo not given)	/	.	102
O=S(=O)(/N=C1\SCCN1S(=O)(=O)c1ccc(Cl)cc1)c1ccc(Cl)cc1	/	.	.
CCN1C(=O)C=CC1=O	.	.	98
NCCCCNS(=O)(=O)c1ccc2ccccc2c1	.	.	.
C[C@H](CO)N1C[C@H](C)[C@H](CN(C)Cc2ccc(Oc3ccccc3)cc2)Oc2ccc(NC(=O)Nc3cccc4ccccc34)cc2CC1=O	.	.	.
C[C@H](CO)N1C[C@H](C)[C@H](CN(C)C(=O)Nc2ccc(F)cc2)Oc2ccc(NC(=O)Nc3ccc(C(F)(F)F)cc3)cc2C1=O	69.3	.	111.5
CC(=O)N1CCc2cc(NC(=S)NCc3cccs3)ccc21	.	.	.
Cc1ccc(-n2sc3ccccc3c2=O)cc1	.	.	141
CCOC(=O)c1c(NC(=O)C(C)Oc2ccc3c(C)cc(=O)oc3c2)sc2c1CCCC2 (stereo not given)	/	.	.
COc1cccc(NC(=O)CSc2nnc(-c3ccco3)n2-c2ccccc2)c1	/	.	.
SMILES	Shh pathway inh	MITF inh	NOMO-1 viab
CCc1ccccc1NC(=O)CN(C)S(=O)(=O)c1ccc2ccccc2c1	/	.	.
CCC(=O)OC1(C(=O)CCl)[C@@H](C)C[C@H]2[C@@H]3CCC4=CC(=O)C=C[C@]4(C)[C@@]3(F)[C@@H](O)C[C@@]21C (stereo not given in full)	.	.	.
CCCc1c(Cc2c(F)cccc2Cl)c(=O)oc2cc(O)ccc12	.	.	120
Cc1noc(C)c1S(=O)(=O)Nc1ccc2c(c1)CC(=O)N([C@@H](C)CO)C[C@H](C)[C@H](CN(C)C(=O)Nc1ccc(C(F)(F)F)cc1)O2	66	.	.
COc1ccccc1NC(=O)CSc1nc2ccc([N+](=O)[O-])cc2[nH]1	/	.	.
CC(C)C1NC(=O)/C(=C/c2cnc[nH]2)NC1=O (stereo not given)	.	/	/
O=C(NC(NCc1ccccn1)(C(F)(F)F)C(F)(F)F)c1cccnc1	.	.	.
O=[N+]([O-])c1ccc(OCCCSc2ncccn2)cc1	/	.	.
Cc1cc(Cl)ccc1OCC(O)CN1CCC(CN2C(=O)c3cccc4cccc(c34)C2=O)CC1 (stereo not given)	/	.	119
CCN(CC(=O)Nc1cccc(Cl)c1C)S(=O)(=O)c1ccc(OC)cc1	/	.	.
CCC(=O)[C@@]1(C)[C@H](C)C[C@H]2[C@@H]3CCC4=CC(=O)C=C[C@]4(C)[C@H]3[C@@H](O)C[C@@]21C	65	.	.
CC(C)CCCC(C)(O)c1ccc(C(=O)O)cc1O (stereo not given)	.	.	.
CS(=O)(=O)N(CC(=O)Nc1cccc(Br)c1)c1cc(Cl)c(Cl)cc1Cl	/	.	.
COC(=O)c1c(-c2cccc(C)c2)csc1NC(=O)c1ccccc1[N+](=O)[O-]	/	.	.
C[C@H]1CN([C@@H](C)CO)C(=O)Cc2cc(NC(=O)Nc3ccc(F)cc3)ccc2O[C@@H]1CN(C)Cc1ccc(Cl)c(Cl)c1	.	.	96
COC(=O)Cc1c(/C(Cl)=C/C(=O)O)oc2cc(C)cc(O)c2c1=O	.	.	.
Cc1ccc(CN2C(=O)C(O)(CC(=O)c3c(C)coc3C)c3cc(Cl)ccc32)cc1 (stereo not given)	/	.	128
O=C(CNCCO)Nc1sc2c(c1C(=O)Nc1ccc(Br)cc1)CCC2	/	.	.
COC(=O)c1ccc(NC(=O)CSc2nnc(-c3cnccn3)n2C)cc1	/	.	.
COc1c(O)cc2oc3cc(O)c(CC=C(C)C)c(O)c3c(=O)c2c1CC=C(C)C	.	.	98
CCOC(=O)c1cnc2c(OC)cccc2c1N1CCC2(CC1)OCCO2	.	.	.
COc1ccc(-c2nnc(Nc3cccc(C(F)(F)F)c3)c3ccccc23)cc1	87	.	116
